Screening results deposited in PubChem by The Scripps Research Institute Molecular Screening Center.
SRC1 TRFRET art – flags TR-FRET format artefacts in PPARgamma SRC-1 recruitment agonist screen; AID 1051; TR-FRET detection artefact counter-screen, emission ratio; hits give high values; TR-FRET ratio at 8 µM; 0.34% of 99,000 active; in the data active = TR-FRET ratio above about 2300
TR-FRET SRC-2 ct – counter-screen for PPARgamma SRC-2 recruitment agonists: TR-FRET artefact. hits give high values. TR-FRET ratio at 8 µM. 0.4% of 200,000 active
PPARg SRC3 recr – agonists of human PPARgamma SRC-3 coactivator recruitment; P37231; 0.26% of 200,000 active; biochemical PPARgamma/SRC-3 coactivator recruitment assay; AID 731; activation, % at 8 µM; in the data active = activation above about 23%;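 note: 0% = DMSO and 100% = reference agonist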
Target sequence (P37231 whole entry, looked up): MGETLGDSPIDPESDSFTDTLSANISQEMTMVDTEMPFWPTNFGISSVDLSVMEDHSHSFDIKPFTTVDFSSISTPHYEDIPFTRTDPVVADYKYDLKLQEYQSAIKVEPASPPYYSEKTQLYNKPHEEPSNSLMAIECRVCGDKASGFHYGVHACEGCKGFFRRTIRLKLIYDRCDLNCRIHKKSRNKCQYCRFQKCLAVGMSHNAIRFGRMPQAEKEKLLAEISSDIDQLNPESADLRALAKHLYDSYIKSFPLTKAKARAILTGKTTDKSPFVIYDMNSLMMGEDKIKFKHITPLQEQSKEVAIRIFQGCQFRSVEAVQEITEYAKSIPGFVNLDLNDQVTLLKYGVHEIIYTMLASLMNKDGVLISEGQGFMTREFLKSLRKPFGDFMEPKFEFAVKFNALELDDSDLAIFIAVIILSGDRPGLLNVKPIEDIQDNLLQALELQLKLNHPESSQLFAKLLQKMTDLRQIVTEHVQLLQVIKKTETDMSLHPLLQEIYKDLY
SRC3 TRFRET art – counter-screen for PPARgamma SRC-3 recruitment agonists: TR-FRET artefact | PPARgamma/SRC-3 format; hits give high values | TR-FRET ratio at 8 µM | 0.39% of 99,000 active
PPARg SRC2 recr – PPARgamma-driven SRC-2 recruitment agonism | AID 1032 | 0.34% of 200,000 active | activation, % at 8 µM | PPARgamma LBD-SRC-2 recruitment, biochemical; in the data active = activation above about 22%;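 note: 0% = vehicle and 100% = reference agonist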
PPARg SRC1 recr – promotes SRC-1 coactivator recruitment by human PPARgamma; 0.41% of 200,000 active; activation, % at 8 µM; PPARgamma-SRC-1 coactivator recruitment biochemical assay; in the data active = activation above about 19%;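 note: 0% = DMSO and 100% = reference agonist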
Starred values were filed as active, the others as inactive; / = no result given. Sampled rows, rich in hits. Any-hit rate of the full collection: about 0.9%. Cut-off read from the data, not from the text of the source, unless noted: active = TR-FRET ratio above about 2000; inactive = the rest.

SMILES	SRC1 TRFRET art	TR-FRET SRC-2 ct	PPARg SRC3 recr	SRC3 TRFRET art	PPARg SRC2 recr	PPARg SRC1 recr
CCNC(=S)N=Nc1c(O)[nH]c2ccc([N+](=O)[O-])cc12	2171	1982*	0.2	1665	11.1	8.0
Cc1ccc(Cn2cc(SCC(=O)Nc3nccs3)c3ccccc32)cc1	/	2880*	1.7	/	-1.6	-5.4
O=C(NC(=S)Nc1ccc(S(=O)(=O)Nc2nccs2)cc1)c1ccccc1	1767	1692	0.2	1629	5.3	8.8
CC1CN(C(=O)c2ccc(N3CCCCC3)c([N+](=O)[O-])c2)CC(C)O1 (configuration not stated)	1648	1425	2.0	1672	2.6	0.5
COCCn1c(N)c(N(Cc2ccccc2)C(=O)c2cc3ccccc3o2)c(=O)[nH]c1=O	1598	1550	1.7	1446	0.0	-2.1
CCOc1ccccc1NC(=S)N1CCN(c2nc(-c3cccc(OC)c3)cs2)CC1	2144	1703	2.0	1950	2.7	-1.0
COc1ccc(S(=O)(=O)Nc2nnc(Cc3ccc(OC)c(OC)c3)s2)cc1	2062	1588	8.3	1908	12.5	0.6
COC(=O)Cn1c(=NC(=O)c2cc(-c3cccs3)nc3ccccc23)sc2cc(S(N)(=O)=O)ccc21	1658	1499	2.5	1741	4.9	3.9
Cc1ccc(N2C(=O)C3CCC(c4ccccc4)CC3C2=O)cc1 (configuration not stated)	2647*	1420	0.4	1599	-3.0	37.0*
Cc1cc(SCC(=O)c2cccs2)nc2ccccc12	1980	1615	-0.7	1603	3.2	10.0
Cn1c(C(=O)N2CCOCC2)cnc1Sc1ncc(C(F)(F)F)cc1Cl	/	1743	10.1	/	21.8*	-1.1
C=CCn1c(CCCNC(=O)c2ccccc2OC)nc2ccccc21	1399	1655	4.3	1698	5.7	0.7
CCSc1ccccc1C(=O)N1CCN(Cc2ccc3c(c2)OCO3)CC1	/	1434	8.1	/	3.5	0.4
Cc1ccccc1C(=O)c1cccn1CC(=O)NCCC1=CCCCC1	2753*	1513	2.2	1388	-3.5	7.5
Cn1cc(Cl)c(-c2n[nH]c(=S)n2-c2ccc(F)cc2)n1	2344*	1896	9.7	1845	21.0	17.3
Cc1ccc2nc(-c3ccccn3)cc(C(=O)NC3CCN(C)CC3)c2c1	/	1597	10.9	/	8.6	-3.0
CCc1ccc2oc(C(=O)Nc3ccc(S(N)(=O)=O)cc3)c(C)c2c1	2324*	1875	3.5	1772	8.1	1.1
O=C(Nc1ccncc1)c1ccc(-c2ccccc2)cc1	1996	1551	4.6	1594	-1.6	1.4
CCn1c(CNC(=O)Cc2ccc(OC)cc2)nnc1SCCOc1ccccc1	/	1574	0.6	/	-2.1	3.0
O=C(O)c1ccccc1/C=N/N1CCN(C2c3ccccc3-c3ccccc32)CC1	1708	1579	1.3	1672	11.4	3.9
Cc1ccc(C)c(S(=O)(=O)N2CCN(CC(=O)Nc3sccc3C#N)CC2)c1	1942	1734	8.5	2054*	2.2	5.2
CNC(=S)N1N=C(c2ccc(C)cc2)CC1c1ccc(Br)cc1 (configuration not stated)	/	2002*	1.8	/	6.5	4.0
COCC(C)n1c(SCC(=O)NC(=O)Nc2ccc3c(c2)OCCO3)nc2ccccc2c1=O (configuration not stated)	/	1505	-13.9	/	2.1	10.2
COc1ccc(-n2nc(C(=O)NCC(=O)NCC3COc4ccccc4O3)c3ccccc3c2=O)c(OC)c1 (configuration not stated)	1740	1654	1.5	1543	-3.7	2.4
O=c1c(Cc2c(F)cccc2Cl)c(O)ccn1C1CC1	1659	1726	3.5	1422	6.9	2.3
COc1ccccc1NC(=O)C1=C(C)NC(SCC(=O)c2ccc(C)cc2)=C(C#N)C1c1ccco1 (configuration not stated)	/	2554*	23.2	/	8.6	11.4
C=CCN(CC=C)Cc1c(O)ccc2c1oc(=O)c1ccccc12	/	1879	20.3	/	20.3	20.7*
Oc1ccc(NCc2ccccc2OCc2ccccc2)cc1	2043	2166*	9.4	1728	28.8*	-9.9
CCCCOC(=O)CSc1nc(N)c(C#N)c(-c2ccc(OCC)cc2)c1C#N	/	1558	-3.4	/	-2.3	56.4*
COc1ccc(C2C(C(C)=O)=C(O)C(=O)N2c2nccs2)cc1OC (configuration not stated)	2238	1460	1.1	1778	5.0	10.7
